Experimental findings from the supplement of paper PMC7411054 are described below.

Counter-ions that a name gives are not always drawn.

Holding throughout (conditions): treatment time: 24 h
In experiment [1] the test system is A549-ACTB-RAB5A. Description: lowest phenotypically active concentration; higher = less potent. In outline:
(§1)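 Fifteen reporter lines derived from A549, HepG2 and WPMY1 cells by gene editing, carrying BFP for segmentation plus GFP and RFP/FusionRed markers, were exposed to 0.3, 1, 3 or 9 µM for 24 h in four wells each and imaged live. Live-cell features from each well were normalised to solvent control wells. A well set counted as deviating when ≥3 of 4 wells lay beyond the 95th percentile of control Euclidean distances, and as reproducible when the median replicate Pearson correlation exceeded the 95th percentile of non-replicates. Phenotypic activity was assigned only when both criteria were met.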

The test system of experiment [2] is A549-CANX-COX4. The experiment is described as above. Summed up:
as §1

Experiment [3] deals with A549-GM130-SQSTM1. The description is as above. Summed up:
as §1

For experiment [4], the system named is A549-TP53BP1-CLTA. The experiment is described as above. Summed up:
as §1

Experiment [5] deals with A549-TUBA1B-RELA. Described as above. In outline:
as §1

Experiment [6] has as its system HepG2-TP53BP1-CLTA. Described as above. In outline:
as §1

In experiment [7] the test system is A549-ACTB-RAB5A. Description: phenotypically active (imaging signature differs from DMSO and reproducible) at any of 0.3-9 uM (binary (1 = active, 0 = inactive)); higher = active. In outline:
as §1

Experiment [8] has as its system A549-CANX-COX4. The description is as above. In outline: as §1
The subject of experiment [9] is A549-GM130-SQSTM1. The description is as above. Summed up: as §1
The test system of experiment [10] is A549-TP53BP1-CLTA. The description is as above. Summed up: as §1
Experiment [11] deals with A549-TUBA1B-RELA. Described as above. In outline: as §1
Experiment [12] has as its system HepG2-ACTB-RAB5A. The description is as above. Summed up:
as §1

In experiment [13] the test system is HepG2-CANX-COX4. The description is as above. In outline:
as §1

Experiment [14] concerns HepG2-GM130-SQSTM1. The description is as above. In outline: as §1
Experiment [15] concerns HepG2-TP53BP1-CLTA. The experiment is described as above. Summed up:
as §1

Experiment [16] relates to HepG2-TUBA1B-RELA. Described as above. In outline: as §1
In experiment [17] the test system is WPMY1-CANX-COX4. Described as above. Summed up: as §1
Experiment [18] has as its system WPMY1-GM130-SQSTM1. The description is as above. In outline: as §1
The subject of experiment [19] is WPMY1-TP53BP1-CLTA. Described as above. Summed up:
as §1

For experiment [20], the system named is WPMY1-TUBA1B-RELA. The description is as above. Summed up: as §1

Consider `COc1ccc(N2C(=O)CSC2c2cccc(Br)c2)c(OC)c1` (stereo not given), for which the “lowest phenotypically active concentration” value in experiment [1] is 3 µM; in [2] it was 9 µM; in experiment [3], 9 µM; in [4], 3 µM; in [5], 9 µM; in experiment [6] it was 9 µM. In addition, the phenotypically active in [7], in [8], in [9], in [10], in experiment [11] and in experiment [12] was 1 (active) throughout. The phenotypically active in [13], in experiment [14], in experiment [15], in experiment [16], in [17] and in experiment [18] was 1 (active) each time. For the same molecule, the phenotypically active in [19] and in experiment [20] was 1 (active) throughout.

For the molecule `COCC(=O)O[C@]1(CCN(C)CCCc2nc3ccccc3[nH]2)CCc2cc(F)ccc2[C@@H]1C(C)C` [mibefradil], the “lowest phenotypically active concentration” value in [1] worked out at 3 µM; in [2], 9 µM; in [3], 3 µM; in [4] it was 9 µM; in [5] it was 3 µM; in [6], 9 µM. For the same molecule, the phenotypically active in experiment [7], in [8], in [9], in experiment [10], in experiment [11] and in experiment [12] was 1 (active) throughout. Besides, the phenotypically active in [13], in experiment [14], in [15], in experiment [16], in experiment [17] and in [18] was 1 (active) in each case. The phenotypically active in [19] and in [20] was 1 (active) throughout.

On to `Nc1nc(Cl)nc2c1ncn2[C@H]1C[C@H](O)[C@@H](CO)O1` [cladribine], for which the “lowest phenotypically active concentration” value in experiment [1] is 3 µM; in [2], 1 µM; in experiment [3], 1 µM; in [4], 3 µM; in experiment [5], 1 µM; in [6], not above 0.3 µM. For the same molecule, the phenotypically active in experiment [7], in experiment [8], in [9], in experiment [10], in [11] and in experiment [12] was 1 (active) each time. In addition, the phenotypically active in experiment [13], in experiment [14], in experiment [15], in experiment [16], in experiment [17] and in experiment [18] was 1 (active) throughout. Moreover, the phenotypically active in experiment [19] and in [20] was 1 (active) in each case.

As for `Cc1c[nH]c2nccc(Oc3c(F)cc(Nc4cc(Cl)nc(N)n4)cc3F)c12`, the “lowest phenotypically active concentration” value in [1] is not above 0.3 µM; in experiment [2] it was not above 0.3 µM; in experiment [3], not above 0.3 µM; in experiment [4], not above 0.3 µM; in [5], 1 µM; in experiment [6], not above 0.3 µM. Moreover, the phenotypically active in experiment [7], in experiment [8], in experiment [9], in [10], in [11] and in experiment [12] was 1 (active) throughout. Further, the phenotypically active in experiment [13], in experiment [14], in [15], in experiment [16], in [17] and in [18] was 1 (active) each time. In addition, the phenotypically active in [19] and in experiment [20] was 1 (active) in each case.

For the molecule `Oc1cccc(Nc2ccnc3cc(-c4cccc(CN5CCOCC5)c4)sc23)c1` [LCB 03-0110 dihydrochloride], the “lowest phenotypically active concentration” value in [1] worked out at 1 µM; in [2], 3 µM; in experiment [3], 1 µM; in experiment [4] it was 3 µM; in experiment [5] it was 1 µM; in experiment [6] it was 3 µM. The phenotypically active in experiment [7], in [8], in experiment [9], in experiment [10], in [11] and in experiment [12] was 1 (active) throughout. In addition, the phenotypically active in experiment [13], in experiment [14], in experiment [15], in experiment [16], in experiment [17] and in [18] was 1 (active) each time. Moreover, the phenotypically active in [19] and in experiment [20] was 1 (active) in each case.

As for `COc1ccc(C[C@H](N)C(=O)N[C@H]2[C@@H](O)[C@H](n3cnc4c(N(C)C)ncnc43)O[C@@H]2CO)cc1` [Puromycin dihydrochloride], the “lowest phenotypically active concentration” value in experiment [1] is not above 0.3 µM; in experiment [2] it was 1 µM; in [3], 1 µM; in [4], 1 µM; in experiment [5] it was 1 µM; in [6] it was not above 0.3 µM. Also, the phenotypically active in [7], in experiment [8], in experiment [9], in experiment [10], in experiment [11] and in experiment [12] was 1 (active) in each case. The phenotypically active in [13], in [14], in experiment [15], in experiment [16], in experiment [17] and in experiment [18] was 1 (active) throughout. For the same molecule, the phenotypically active in [19] and in [20] was 1 (active) throughout.
